In PubChem BioAssay (EPA / NIEHS) one finds outcome and AC50 data, which are given here for seven compounds.

The nature of test [1]: ATG_NFI_CIS: Attagene CIS-FACTORIAL HepG2 Assay for human Nuclear Factor I (NFI) (AID 2282989). The settings on record: HepG2 cis-regulatory reporter, NFI response element transcription; actives raise or lower the signal. In short, it runs like this: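 HepG2 cells transiently transfected with cis-element-driven multiplexed reporter transcription units, dosed for 24 h. Reporter mRNA quantified by RT-PCR, fluorescent labelling, HpaI digestion and capillary electrophoresis; bidirectional fit versus DMSO baseline.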

A short description of test [2]: ATG_NRF2_ARE_CIS: Attagene CIS-FACTORIAL HepG2 Assay for human Nuclear Factor Erythroid 2 Related Factor 2 (NFR2) response to Antioxidant Response Elements (ARE) (AID 2282992). The conditions noted are these: HepG2 Attagene ARE/NRF2 reporter, transcription factor activity; actives raise or lower the signal. The method in brief:
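Endogenous transcription factor activity read out as reporter transcript levels (RT-PCR plus capillary electrophoresis, fluorescence) in transiently transfected HepG2 cells. Measured at 24 h after dosing; gain or loss of signal fitted versus DMSO.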

Test [3] in a line: ATG_Oct_MLP_CIS: Attagene CIS-FACTORIAL HepG2 Assay for human Octamer-Binding Transcription Factor (Oct) (AID 2282993). The settings on record: HepG2 Attagene cis-factorial Oct reporter, mRNA; actives raise or lower the signal. In short, it runs like this:
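HepG2 cells transiently transfected with cis-promoter-driven multiplexed reporter transcription units, dosed for 24 h. Reporter mRNA quantified by RT-PCR, fluorescent labelling, HpaI digestion and capillary electrophoresis; bidirectional fits versus DMSO baseline.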

In test [4] the target is Cellular tumor antigen p53 (Homo sapiens) (UniProt P04637). Description: ATG_p53_CIS: Attagene CIS-FACTORIAL HepG2 Assay for human p53 Transcription Factor (AID 2282994). The conditions noted are these: HepG2 p53 cis-element reporter, Attagene mRNA; actives raise or lower the signal. The method in brief: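 Endogenous p53 activity read in transiently transfected HepG2 from a cis-element-driven reporter transcript after 24 h exposure. RNA reverse-transcribed, PCR-amplified, fluorescently labelled and sized by capillary electrophoresis; gain or loss fitted against DMSO baseline.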

A short description of test [5]: BSK_3C_TissueFactor: BioMAP Diversity Plus: 3C Assay for Tissue Factor Biomarker Activity (AID 2282997). The conditions noted are these: BioMAP 3C HUVEC, tissue factor biomarker readout; actives raise or lower the signal. In short, it runs like this:
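In this endothelial system, HUVEC are treated for 24 h and Tissue Factor is assessed by ELISA, normalised to DMSO.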

A short description of test [6]: BSK_3C_uPAR: BioMAP Diversity Plus: 3C Assay for Urokinase-type plasminogen activator receptor (uPAR) Biomarker Activity (AID 2282998). The conditions noted are these: BioMAP 3C HUVEC, uPAR biomarker ELISA; actives raise or lower the signal. The method in brief:
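Human umbilical vein endothelial primary cells were exposed to test chemical for 24 h. Cell-surface uPAR was then quantified by ELISA, and responses were fitted bidirectionally against DMSO as negative control and baseline.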

Test [7] can be described thus: BSK_3C_VCAM1: BioMAP Diversity Plus: 3C Assay for Vascular cell adhesion molecule 1 (VCAM1) Biomarker Activity (AID 2282999). The conditions noted are these: BioMAP 3C HUVEC, VCAM1 ELISA, cytokine-stimulated; actives raise or lower the signal. The method in brief:
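Activity fitted in both directions relative to DMSO, with ELISA measurement of the surface marker on primary HUVEC (3C) at 24 h post-treatment; parallel SRB staining (0.1% SRB, TCA-fixed, 560 nm) flagged overt cytotoxicity.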
In general terms: An ELISA detects its analyte on a solid surface through an enzyme-linked reagent.

Test [8] can be described thus: BSK_4H_Eotaxin3: BioMAP Diversity Plus: 4H Assay for Eotaxin 3 Biomarker Activity (AID 2283000).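 On outcome: CCL26 protein level quantified by ELISA in parallel with SRB cytotoxicity check.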 The conditions noted are these: primary human endothelial cells (HUVEC); actives raise or lower the signal. The method in brief: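 ELISA quantitation of CCL26 (Eotaxin-3) protein from chemically dosed human vascular endothelial cells at 24 h; increases and decreases both scored relative to DMSO-treated baseline.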

Read-out in test [9]: Intercellular Adhesion Molecule 1 (ICAM1), ICAM1 (gene 3383)
Description: BSK_3C_ICAM1: BioMAP Diversity Plus: 3C Assay for Intercellular Adhesion Molecule 1 (ICAM1) Biomarker Activity (AID 2283003). The conditions noted are these: primary human endothelial cells (HUVEC); actives raise or lower the signal. In short, it runs like this:
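ELISA readout of ICAM1 in human umbilical vein endothelial cells in the 3C system, taken 24 h post-dose. Gain or loss of signal versus DMSO was fitted in both directions, with SRB total-protein staining run in parallel.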

Test [10] has as its target human Retinoic Acid Receptor beta (RARb), RARB (gene 5915) (UniProt P10826). Description: ATG_RARb_TRANS: Attagene TRANS-FACTORIAL HepG2 Assay for human Retinoic Acid Receptor beta (AID 2283004; active means hit-call score of the fitted dose curve at least 0.9, where 1 is the maximum). The method in brief:
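Fluorescent capillary-electrophoresis detection of GAL4-UAS reporter mRNA defines the endpoint, with induction over DMSO-treated wells scored as activity. Transiently transfected human hepatoma HepG2 cells expressing exogenous NR–Gal4 proteins are exposed to test chemicals for 24 h.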

Test [11] deals with Retinoic acid receptor alpha (Homo sapiens) (UniProt P10276). Briefly: ATG_RARa_TRANS: Attagene TRANS-FACTORIAL HepG2 Assay for human Retinoic Acid Receptor alpha (RARa) (AID 2283005; active means hit-call score of the fitted dose curve at least 0.9, where 1 is the maximum). The method in brief:
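Reporter transcripts, measured by RT-PCR with fluorescent labeling and capillary electrophoresis after 24 h dosing, reflect activity of an exogenous human RARa–GAL4 fusion in transiently transfected HepG2. Fitted for increase relative to DMSO.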

The nature of test [12]: BSK_3C_Proliferation: Cell Proliferation Assessment in the BioMAP Diversity Plus: 3C Assay (AID 2283006).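 On AC50: potency may reflect either rise or fall in cell number versus DMSO.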 The conditions noted are these: primary human endothelial cells (HUVEC). The method in brief:
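Proliferation as total protein: sulforhodamine B (0.1%) stain of TCA-fixed subconfluent human umbilical vein endothelial cells, absorbance 560 nm, 48 h after dosing. Activity fitted in both directions against DMSO baseline.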

Test [13] deals with Nuclear receptor subfamily 1 group I member 2 (Homo sapiens) (UniProt O75469). Briefly: ATG_PXR_TRANS: Attagene TRANS-FACTORIAL HepG2 Assay for human Pregnane X Receptor (PXR) (AID 2283008; active means hit-call score of the fitted dose curve at least 0.9, where 1 is the maximum). In short, it runs like this: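 Transactivation by exogenous PXR–GAL4 fusion measured as reporter transcript induction after 24 h compound treatment of transfected human HepG2 cells. Read-out via RT-PCR and capillary electrophoresis of labelled fragments, fitted upward relative to DMSO.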

The target in test [14] is human Retinoic Acid Receptor gamma (RARg), RARG (gene 5916) (UniProt P13631). Briefly: ATG_RARg_TRANS: Attagene TRANS-FACTORIAL HepG2 Assay for human Retinoic Acid Receptor gamma (RARg) (AID 2283009; active means hit-call score of the fitted dose curve at least 0.9, where 1 is the maximum). The method in brief:
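Transactivation of exogenous RARg-Gal4 fusion measured as reporter transcript induction after 24 h in transfected HepG2 cells. RNA reverse-transcribed, amplified, fluorescently labeled and resolved by capillary electrophoresis; increase relative to DMSO.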

A short description of test [15]: ATG_NF_kB_CIS: Attagene CIS-FACTORIAL HepG2 Assay for human Nuclear Factor Kappa B (NF-kB) (AID 2282991). The conditions noted are these: HepG2 Attagene cis-factorial NF-kB reporter mRNA; actives raise or lower the signal. The method in brief: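 Multiplexed cis-reporter assay in transiently transfected HepG2. 24 h treatment; RNA isolated, RT-PCR, labelled fragments resolved by CE. DMSO baseline.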

Test [16] has as its target human Peroxisome Proliferator-activated Receptor delta (PPARd), PPARD (gene 5467) (UniProt Q03181). Description: ATG_PPARd_TRANS: Attagene TRANS-FACTORIAL HepG2 Assay for human Peroxisome Proliferator-activated Receptor delta (PPARd) (AID 2283002; active means hit-call score of the fitted dose curve at least 0.9, where 1 is the maximum). In short, it runs like this:
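Transient HepG2 transfection (multiple GAL4-UAS RTUs, chimeric receptor-Gal4); 24 h dosing; total RNA → oligo(dT) RT → PCR → 6-FAM primer extension → HpaI cut → CE. Positive direction vs DMSO.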

Test [17] concerns the target Peroxisome proliferator-activated receptor gamma (Homo sapiens) (UniProt P37231). Briefly: ATG_PPARg_TRANS: Attagene TRANS-FACTORIAL HepG2 Assay for human Peroxisome Proliferator-activated Receptor-gamma (PPARg) (AID 2283007; active means hit-call score of the fitted dose curve at least 0.9, where 1 is the maximum). The method in brief:
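Human hepatoma HepG2, transient MRTU transfection, 24 h treatment. mRNA reporter signal by RT-PCR plus capillary electrophoresis, fluorescence detection; fitted for increase over DMSO negative control.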

Test [18] concerns the target human RAR-related Orphan Receptor beta (RORb), RORB (gene 6096) (UniProt Q92753). Description: ATG_RORb_TRANS: Attagene TRANS-FACTORIAL HepG2 Assay for human RAR-related Orphan Receptor beta (RORb) (AID 2283010; active means hit-call score of the fitted dose curve at least 0.9, where 1 is the maximum). In short, it runs like this: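 Read-out is reporter mRNA induction, quantified by RT-PCR with fluorescent capillary electrophoresis, 24 h post-dose in transiently transfected HepG2 expressing exogenous NR-Gal4 chimera. Activity fitted upward versus DMSO.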

The target in test [19] is human Peroxisome Proliferator-activated Receptor alpha (PPARa), PPARA (gene 5465) (UniProt Q07869). Briefly: ATG_PPARa_TRANS: Attagene TRANS-FACTORIAL HepG2 Assay for human Peroxisome Proliferator-activated Receptor alpha (PPARa) (AID 2283001; active means hit-call score of the fitted dose curve at least 0.9, where 1 is the maximum). In short, it runs like this: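 Reporter transcripts quantified by RT-PCR plus capillary electrophoresis after 24 h treatment, fitted upward relative to DMSO. Cells: human HepG2 transiently carrying multiple GAL4-UAS reporter units driven by NR-Gal4 chimeras.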

Records with an inconclusive call do not appear. Activity calls are given as the source filed them. How the source made its calls, unless noted: active means hit-call score of the fitted dose curve at least 0.9, where 1 is the maximum; inactive means score below 0.9.

human Retinoic Acid Receptor gamma (RARg), RARG (gene 5916), sequence (P13631 whole entry, looked up, the tested form may be a part): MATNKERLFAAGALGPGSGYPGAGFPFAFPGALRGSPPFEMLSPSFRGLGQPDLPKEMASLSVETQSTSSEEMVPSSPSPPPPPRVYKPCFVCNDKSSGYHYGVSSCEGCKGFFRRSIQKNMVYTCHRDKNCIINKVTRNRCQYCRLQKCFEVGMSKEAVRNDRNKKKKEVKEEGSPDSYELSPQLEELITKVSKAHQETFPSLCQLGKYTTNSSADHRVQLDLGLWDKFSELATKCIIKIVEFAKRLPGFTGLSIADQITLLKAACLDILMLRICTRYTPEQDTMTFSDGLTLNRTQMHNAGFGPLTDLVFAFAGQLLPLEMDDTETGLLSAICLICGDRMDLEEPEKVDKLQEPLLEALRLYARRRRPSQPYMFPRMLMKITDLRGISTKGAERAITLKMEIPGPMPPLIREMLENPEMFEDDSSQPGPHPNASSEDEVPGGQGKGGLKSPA
Retinoic acid receptor alpha (Homo sapiens), sequence (P10276 whole entry, looked up, the tested form may be a part): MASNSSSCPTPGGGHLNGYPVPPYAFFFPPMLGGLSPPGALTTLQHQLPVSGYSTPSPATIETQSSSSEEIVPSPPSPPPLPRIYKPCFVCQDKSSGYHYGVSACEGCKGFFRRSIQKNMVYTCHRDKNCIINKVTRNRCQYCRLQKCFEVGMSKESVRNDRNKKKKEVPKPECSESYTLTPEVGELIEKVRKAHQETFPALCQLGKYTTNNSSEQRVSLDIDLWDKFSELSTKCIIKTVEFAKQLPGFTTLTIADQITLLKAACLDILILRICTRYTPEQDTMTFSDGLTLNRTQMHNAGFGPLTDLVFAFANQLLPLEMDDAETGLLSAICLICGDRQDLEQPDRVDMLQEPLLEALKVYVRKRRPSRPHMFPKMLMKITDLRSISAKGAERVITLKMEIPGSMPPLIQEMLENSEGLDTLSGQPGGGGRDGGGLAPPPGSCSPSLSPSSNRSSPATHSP
human Retinoic Acid Receptor beta (RARb), RARB (gene 5915), sequence (P10826 whole entry, looked up, the tested form may be a part): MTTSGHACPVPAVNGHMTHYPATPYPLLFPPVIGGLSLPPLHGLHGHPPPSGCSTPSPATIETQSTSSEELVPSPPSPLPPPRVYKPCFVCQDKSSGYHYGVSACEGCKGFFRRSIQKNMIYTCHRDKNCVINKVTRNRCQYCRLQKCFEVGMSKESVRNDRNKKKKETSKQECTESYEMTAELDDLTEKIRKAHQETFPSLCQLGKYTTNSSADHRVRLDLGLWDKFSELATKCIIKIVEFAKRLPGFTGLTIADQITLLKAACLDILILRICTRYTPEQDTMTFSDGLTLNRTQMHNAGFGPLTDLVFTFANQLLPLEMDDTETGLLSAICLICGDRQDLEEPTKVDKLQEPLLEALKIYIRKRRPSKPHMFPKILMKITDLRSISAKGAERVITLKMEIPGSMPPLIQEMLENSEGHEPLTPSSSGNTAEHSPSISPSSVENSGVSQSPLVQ
Cellular tumor antigen p53 (Homo sapiens), sequence (P04637 whole entry, looked up): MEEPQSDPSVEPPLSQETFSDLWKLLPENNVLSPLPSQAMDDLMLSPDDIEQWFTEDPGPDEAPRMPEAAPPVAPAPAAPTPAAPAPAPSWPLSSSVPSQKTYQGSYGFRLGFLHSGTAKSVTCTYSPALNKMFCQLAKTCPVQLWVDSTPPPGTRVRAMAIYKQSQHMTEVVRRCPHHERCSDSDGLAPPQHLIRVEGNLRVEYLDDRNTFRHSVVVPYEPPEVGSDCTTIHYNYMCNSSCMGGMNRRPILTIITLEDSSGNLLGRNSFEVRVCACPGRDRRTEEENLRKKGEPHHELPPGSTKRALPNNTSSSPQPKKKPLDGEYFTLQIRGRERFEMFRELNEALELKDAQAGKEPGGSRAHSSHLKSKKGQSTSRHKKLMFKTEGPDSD
Nuclear receptor subfamily 1 group I member 2 (Homo sapiens), sequence (O75469 whole entry, looked up, the tested form may be a part): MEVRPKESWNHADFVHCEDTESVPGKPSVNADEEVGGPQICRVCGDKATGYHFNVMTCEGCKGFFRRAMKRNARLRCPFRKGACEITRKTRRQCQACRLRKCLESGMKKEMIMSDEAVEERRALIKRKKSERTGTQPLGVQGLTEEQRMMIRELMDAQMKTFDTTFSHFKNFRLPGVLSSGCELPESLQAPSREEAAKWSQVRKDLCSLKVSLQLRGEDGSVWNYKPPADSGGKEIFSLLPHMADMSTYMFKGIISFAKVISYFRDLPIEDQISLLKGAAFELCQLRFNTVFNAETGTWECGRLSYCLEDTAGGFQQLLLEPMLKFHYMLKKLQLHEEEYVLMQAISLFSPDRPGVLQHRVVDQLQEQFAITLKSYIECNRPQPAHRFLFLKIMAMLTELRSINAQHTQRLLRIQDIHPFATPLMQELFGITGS
Peroxisome proliferator-activated receptor gamma (Homo sapiens), sequence (P37231 whole entry, looked up): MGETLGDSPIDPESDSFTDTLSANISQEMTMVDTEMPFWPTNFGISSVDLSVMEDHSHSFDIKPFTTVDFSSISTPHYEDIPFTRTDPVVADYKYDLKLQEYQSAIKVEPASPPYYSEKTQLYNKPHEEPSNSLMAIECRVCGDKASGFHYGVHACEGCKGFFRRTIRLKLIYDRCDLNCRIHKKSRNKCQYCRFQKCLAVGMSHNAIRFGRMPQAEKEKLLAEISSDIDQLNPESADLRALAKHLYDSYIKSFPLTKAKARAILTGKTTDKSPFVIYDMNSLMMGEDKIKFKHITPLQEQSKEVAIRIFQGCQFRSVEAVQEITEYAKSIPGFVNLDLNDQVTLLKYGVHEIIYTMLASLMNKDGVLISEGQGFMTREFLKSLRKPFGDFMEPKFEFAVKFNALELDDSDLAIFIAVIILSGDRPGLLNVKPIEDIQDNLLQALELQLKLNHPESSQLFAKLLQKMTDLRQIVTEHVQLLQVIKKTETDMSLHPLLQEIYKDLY
human Peroxisome Proliferator-activated Receptor alpha (PPARa), PPARA (gene 5465), sequence (Q07869 whole entry, looked up, the tested form may be a part): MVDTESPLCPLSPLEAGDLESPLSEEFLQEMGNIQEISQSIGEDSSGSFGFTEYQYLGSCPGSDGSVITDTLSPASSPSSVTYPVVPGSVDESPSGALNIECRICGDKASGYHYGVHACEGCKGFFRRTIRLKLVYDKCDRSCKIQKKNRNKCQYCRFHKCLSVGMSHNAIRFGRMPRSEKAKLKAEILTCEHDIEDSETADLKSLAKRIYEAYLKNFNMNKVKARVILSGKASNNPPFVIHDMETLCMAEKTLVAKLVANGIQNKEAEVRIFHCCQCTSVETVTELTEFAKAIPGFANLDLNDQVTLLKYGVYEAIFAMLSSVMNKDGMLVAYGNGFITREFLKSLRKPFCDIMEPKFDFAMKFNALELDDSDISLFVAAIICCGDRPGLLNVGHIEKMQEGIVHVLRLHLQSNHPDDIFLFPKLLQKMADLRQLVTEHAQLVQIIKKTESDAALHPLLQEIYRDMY
human Peroxisome Proliferator-activated Receptor delta (PPARd), PPARD (gene 5467), sequence (Q03181 whole entry, looked up, the tested form may be a part): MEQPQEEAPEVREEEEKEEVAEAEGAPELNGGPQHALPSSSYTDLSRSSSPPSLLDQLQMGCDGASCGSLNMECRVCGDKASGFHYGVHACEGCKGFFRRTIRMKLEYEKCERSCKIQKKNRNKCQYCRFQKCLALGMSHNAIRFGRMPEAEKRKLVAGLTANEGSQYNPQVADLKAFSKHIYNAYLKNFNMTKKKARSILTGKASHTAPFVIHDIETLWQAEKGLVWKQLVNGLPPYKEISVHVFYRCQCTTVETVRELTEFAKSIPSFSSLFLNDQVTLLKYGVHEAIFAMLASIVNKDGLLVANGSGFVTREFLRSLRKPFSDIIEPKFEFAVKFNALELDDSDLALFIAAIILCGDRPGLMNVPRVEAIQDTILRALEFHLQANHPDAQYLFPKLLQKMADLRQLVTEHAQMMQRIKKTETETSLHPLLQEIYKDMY
human RAR-related Orphan Receptor beta (RORb), RORB (gene 6096), sequence (Q92753 whole entry, looked up, the tested form may be a part): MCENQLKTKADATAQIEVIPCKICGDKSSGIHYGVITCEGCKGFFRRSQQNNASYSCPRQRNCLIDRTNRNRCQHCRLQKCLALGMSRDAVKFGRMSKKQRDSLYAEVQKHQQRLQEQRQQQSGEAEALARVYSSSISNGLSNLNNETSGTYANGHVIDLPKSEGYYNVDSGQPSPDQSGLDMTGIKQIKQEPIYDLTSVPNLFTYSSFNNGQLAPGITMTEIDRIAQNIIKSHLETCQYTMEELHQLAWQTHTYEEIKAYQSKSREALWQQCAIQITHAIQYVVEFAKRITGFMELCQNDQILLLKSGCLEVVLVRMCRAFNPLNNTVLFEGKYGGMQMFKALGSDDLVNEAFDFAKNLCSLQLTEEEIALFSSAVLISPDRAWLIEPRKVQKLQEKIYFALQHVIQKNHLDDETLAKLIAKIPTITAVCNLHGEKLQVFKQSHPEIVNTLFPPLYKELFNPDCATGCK

The AC50 is the concentration giving half of the maximal activity seen. In the case of `C[C@H]1[C@H](c2ccc(Cl)cc2)SC(=O)N1C(=O)NC1CCCCC1`, the result in test [1], in [4], in [5], in test [7], in test [8] and in test [9] was inactive. In addition, the outcome in test [10], in test [11], in test [13] and in [14] was inactive. Besides, the AC50 is 13.5 µM (active) in [2], 13.7 µM (active) in test [3], 13.1 µM (active) in test [6] and 13.1 µM (active) in test [12].

`O=C(NC(=O)c1c(F)cccc1F)Nc1ccc(OC(F)(F)C(F)OC(F)(F)F)c(Cl)c1` (stereo not given): the result in [1], in test [15], in test [5], in [6], in [7] and in test [8] was inactive. Moreover, the call in test [16], in test [9] and in test [12] was inactive. For the same compound, the values for the AC50 in [2] and in [3] were 13.8 µM (active) and 19.9 µM (active), respectively.

Consider `CC[C@H](C)[C@H]1O[C@]2(C=C[C@@H]1C)C[C@@H]1C[C@@H](C/C=C(\C)[C@@H](O[C@H]3C[C@H](OC)[C@@H](O[C@H]4C[C@H](OC)[C@@H](O)[C@H](C)O4)[C@H](C)O3)[C@@H](C)/C=C/C=C3\CO[C@@H]4[C@H](O)C(C)=C[C@@H](C(=O)O1)[C@]34O)O2` (tested in a mixture with another compound), for which the outcome in test [1], in test [15], in [2], in test [3], in [4] and in [10] was inactive. For the same compound, the call in test [11] and in test [14] was inactive. The AC50 in test [5] is 12 µM (active); in [6] it was 5.44 µM (active); in test [7], 9.38 µM (active); in test [8] it was 9.57 µM (active); in [9] it was 12.4 µM (active); in test [12] it was 4.78 µM (active).

Regarding `CCc1ccc(C(=O)NN(C(=O)c2cc(C)cc(C)c2)C(C)(C)C)cc1`, the call in test [1], in test [3], in test [4], in [5], in test [7] and in test [8] was inactive. The result in test [9], in [10], in test [11], in [12], in test [17] and in test [13] was inactive. Also, the outcome in test [14] and in [18] was inactive. Also, the AC50 in [15] was 9.92 µM (active); in test [2], 9.92 µM (active); in [6] it was 20 µM (active).

As for `CN1CSC(=S)N(C)C1`, the AC50 in test [1] is 69.1 µM (active); in test [2], 21.7 µM (active); in [3], 24.6 µM (active); in test [7] it was 21.5 µM (active); in test [8] it was 20.9 µM (active); in test [12] it was 26.6 µM (active). Besides, the compound was classed as inactive in test [15], in test [4], in test [5], in test [6], in [19] and in [9]. Also, the result in [10] and in test [18] was inactive.

In the case of `N#CN`, the call in test [1], in test [15], in test [2], in test [3], in test [5] and in test [6] was inactive. The outcome in [7], in [8], in test [19], in test [16], in test [9] and in test [12] was inactive. Also, the call in test [17] and in test [13] was inactive.

In the case of `CCCN(CCC)c1c([N+](=O)[O-])cc(C(F)(F)F)cc1[N+](=O)[O-]`, the outcome in [1], in test [15], in test [5], in test [6], in test [7] and in test [9] was inactive. Besides, the AC50 in [2] is 8.43 µM (active); in test [3] it was 2.29 µM (active); in test [8] it was 33 µM (active); in test [12], 29.1 µM (active); in test [13] it was 10.6 µM (active).
